The list is not random: actives were taken first. Their share in the collection is about 3%.
SENP8 block-1: SENP8 protease inhibition. AID 2540. 330,000 tested, 1.2% active. purified SENP8, Z-RLRGG-aminoluciferin cleavage, luminescence. inhibition, % at 10 µM; in the data active means inhibition above about 50%
Target sequence (Q96LD8 whole entry, looked up): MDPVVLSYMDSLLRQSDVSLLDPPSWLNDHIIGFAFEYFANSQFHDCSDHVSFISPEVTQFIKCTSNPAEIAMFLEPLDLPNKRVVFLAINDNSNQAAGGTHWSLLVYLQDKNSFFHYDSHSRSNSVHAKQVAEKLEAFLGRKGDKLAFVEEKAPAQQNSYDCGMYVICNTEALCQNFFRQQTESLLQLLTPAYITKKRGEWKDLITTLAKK
SENP8 block-2: blocks human SENP8 cleavage of Nedd8 substrate; Q96LD8; recombinant SENP8, Nedd8 substrate fluorescence; inhibition, % at 20 µM; 360,000 tested, 0.64% active; in the data active means inhibition mostly above about 40%, no sharp cut-off; inactive means mostly below about 27%
TRAIL sens C8: sensitizes caspase-8 expressing cells to TRAIL; 360,000 tested, 1% active; NB7+C8 cells + TRAIL, ATPlite viability luminescence; inhibition (viability loss, TRAIL sensitization), % at 10 µM;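 active means compounds causing at least 50% loss of cell viability in the single-dose screen, relative to plate controls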
SENP7 inh: SENP7 protease inhibition. Q9BQF6. recombinant SENP7, Z-RLRGG-aminoluciferin luminescence, 40 min. inhibition, % at 5 µM. 330,000 tested, 1.5% active;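 active means inhibition above about 50% at the single test dose, limit read from the data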
PPC-1+TRAIL kill: kills PPC-1 cancer cells in the presence of TRAIL; cell killing (% activity), % at 4 µM or 5 µM; 220,000 tested, 0.41% active; PPC-1 cells + TRAIL, ATPLite viability luminescence;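 active means cell killing above 50% in the first pass at 4 µM, then a duplicate retest at 5 µM averaging 50% or more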
SENP6 inh: SENP6 protease inhibition; inhibition, % at 10 µM; Recombinant SENP6 catalytic domain, aminoluciferin luminescence; 330,000 tested, 1.8% active;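 active means inhibition above about 50% at the single tested dose, limit read from the data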
Target sequence (Q9GZR1 628-1112 limits assumed): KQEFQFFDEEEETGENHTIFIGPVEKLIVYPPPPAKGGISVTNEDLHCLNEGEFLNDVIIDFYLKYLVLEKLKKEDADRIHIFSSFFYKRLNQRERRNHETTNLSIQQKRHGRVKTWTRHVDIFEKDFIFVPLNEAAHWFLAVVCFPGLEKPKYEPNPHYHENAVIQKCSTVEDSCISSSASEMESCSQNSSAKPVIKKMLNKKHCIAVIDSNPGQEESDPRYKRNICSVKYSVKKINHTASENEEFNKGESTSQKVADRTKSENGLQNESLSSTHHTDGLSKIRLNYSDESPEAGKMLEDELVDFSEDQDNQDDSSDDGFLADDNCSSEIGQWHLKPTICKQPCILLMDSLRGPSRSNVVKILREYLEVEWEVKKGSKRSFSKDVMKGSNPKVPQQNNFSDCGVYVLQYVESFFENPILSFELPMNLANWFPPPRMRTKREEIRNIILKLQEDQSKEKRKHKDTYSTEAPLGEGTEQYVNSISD
Of the large screens only hits and unclear results are named; the others gave an inactive call.

CC1=CC(C)[C@H](/C=N/n2c(=O)[nH]c3c([nH]c4ccc(C)cc43)c2=O)C(C)C1 (some centres undefined)	none (no result: PPC-1+TRAIL kill)
Oc1ccc(-c2nnc(SCC3CCCCC3)o2)cc1	TRAIL sens C8 72
O=C(Nc1ccc(OCC(=O)N2CCOCC2)cc1)c1ccccc1F	TRAIL sens C8 61 (no result: PPC-1+TRAIL kill)
O=C(Nc1nc2cc3c(cc2s1)OCCO3)c1cccs1	SENP8 block-1 94, TRAIL sens C8 63, SENP7 inh 98, SENP6 inh 96
NC1=C(Br)C(=O)c2ncccc2C1=O	SENP8 block-2 96, TRAIL sens C8 95 (no result: SENP8 block-1, SENP7 inh, PPC-1+TRAIL kill, SENP6 inh)
Cc1ccccc1NC1=NC(=S)N(CC(N)=O)C12CCOC(C)(C)C2 (centres undefined)	none
CNC(=O)COC(=O)/C=C/c1nc2ccccc2s1	none (no result: PPC-1+TRAIL kill)
Cc1ccc(Cl)cc1N1CCN(C(=O)Cn2ncn3cccc3c2=O)CC1	none (no result: PPC-1+TRAIL kill)
CCc1nnc(NC(=O)CSc2ccc(-c3ccc(C)cc3)nn2)s1	none
CC(N=Cc1ccccc1O)c1ccccc1 (centres undefined)	none
CC1CCC2=NN(C(=O)c3ccco3)C(O)(C(F)(F)F)C2C1 (centres undefined)	none
C=CC(=O)Nc1ccc(Nc2nc(NC3CCC(N(C)C)CC3)nc3c2ncn3C(C)C)cc1 (centres undefined)	TRAIL sens C8 72.9 (no result: PPC-1+TRAIL kill)
COc1cc2ccccc2cc1C(=O)Nc1sc2c(c1C(N)=O)CCN(C(C)C)C2	TRAIL sens C8 82.7 (no result: PPC-1+TRAIL kill)
C[C@@H]1CN([C@H](C)CO)C(=O)CCCn2cc(nn2)CO[C@H]1CN(C)C(=O)C1CCCCC1	none (no result: SENP8 block-1, SENP7 inh, PPC-1+TRAIL kill, SENP6 inh)
COc1ccccc1N1CCN(C(=O)C2CCN(S(=O)(=O)c3ccccc3)CC2)CC1	none
CCc1nc2ccccc2c(C(=O)OCC(=O)Nc2cccc(S(=O)(=O)N3CCOCC3)c2)c1C	TRAIL sens C8 49.7
CN(C)CCNc1ccc(CO)c2sc3ccc(O)cc3c(=O)c12	SENP8 block-2 45.1 (no result: SENP8 block-1, SENP7 inh, PPC-1+TRAIL kill, SENP6 inh)
Cc1occc1C(=O)N=Nc1c(O)n(C)c2ccccc12	SENP7 inh 75, SENP6 inh 73
COc1ccc(C(c2c(C)[nH]n(-c3ccccc3)c2=O)c2c(C)[nH]n(-c3ccccc3)c2=O)cc1OC	SENP8 block-2 84
CCOC(=O)c1c(C)oc2c1c(C=NC1CCS(=O)(=O)C1)c(O)c1ccccc12 (centres undefined)	none (no result: SENP8 block-1, SENP7 inh, SENP6 inh)
Cc1ccc(CC(=O)Nc2nc3c(s2)CCCC3)cc1	none
Cc1ccccc1C(=O)/C(C#N)=N/Nc1c(C)n(C)n(-c2ccccc2)c1=O	none (no result: SENP8 block-1, SENP7 inh, SENP6 inh)
C[C@@]12C(=O)OC(=O)[C@]1(C)C1CCC2O1	TRAIL sens C8 65 (no result: PPC-1+TRAIL kill)
O=C(Nc1cc2ccccc2oc1=O)c1ccccc1	SENP8 block-1 93.9, TRAIL sens C8 55.2, SENP7 inh 98.1
COc1ccc(-c2cn3cccc(C)c3n2)cc1Br	SENP8 block-1 58.8, SENP7 inh 68.3
O=C(Cc1ccc(Br)cc1)Nc1ncc([N+](=O)[O-])s1	SENP8 block-1 92, SENP7 inh 53, SENP6 inh 94
CN(C)C(=O)c1cccc(COc2ccc(N3C(N)=NC(N)=NC3(C)C)cc2Cl)c1	TRAIL sens C8 83 (no result: SENP8 block-1, SENP7 inh, PPC-1+TRAIL kill, SENP6 inh)
COc1ccccc1/C=C/C=NC1C(=O)N(c2ccccc2)[N+](C)=C1C (centres undefined)	none
Cc1cnc(CNC(=O)C2CCC(=O)N(CCc3ccc(Cl)cc3)C2)cn1 (centres undefined)	none (no result: PPC-1+TRAIL kill)
Cc1cc(C(=O)c2ccc(C(C)(C)C)cc2)c(NC(=O)CCl)s1	none
COc1c(OC(C)=O)ccc(/C=C/c2ccc3cccc(OCc4ccccc4)c3n2)c1[N+](=O)[O-]	TRAIL sens C8 49
CCCCCCCNC(=O)C1(CC2CC(c3cccc(Br)c3)=NO2)CCNCC1 (centres undefined)	TRAIL sens C8 87 (no result: PPC-1+TRAIL kill)
CCN(Cc1ccccc1)C(=O)c1ccc(Cl)cc1[N+](=O)[O-]	none
NC(=S)N=Nc1c(O)cc(O)c2[nH]c(=O)ccc12	SENP8 block-2 75 (no result: SENP8 block-1, SENP7 inh, PPC-1+TRAIL kill, SENP6 inh)
COc1ccc(Br)cc1-c1noc(-c2ccccc2F)n1	none
CCc1nc(N2CCN(C(=O)CCl)CC2)c2c3c(sc2n1)CC(C)CC3 (centres undefined)	TRAIL sens C8 87.2 (no result: PPC-1+TRAIL kill)
N/C(Cc1ccc(Cl)c(Cl)c1)=N\OC(=O)c1cccs1	TRAIL sens C8 63.9
Cc1ccc(S(=O)(=O)Nc2cccc3ncccc23)cc1	none
O=C(CSc1nnc(SCc2ccccc2)s1)N/N=C/c1c(Cl)cccc1Cl	none
O=C1C(=O)c2c(C(=O)c3ccccc3)coc2-c2ccccc21	SENP8 block-2 61
CCNC(=O)NC(=O)C(C)Oc1ccc(Br)cc1Br (centres undefined)	none
CCOc1ccc(CCNC(=O)c2cccc(-n3cnnn3)c2)cc1OCC	none (no result: PPC-1+TRAIL kill)
CN(C)c1ncnc2c1ccn2C1OC(CO)C(O)C1O (centres undefined)	TRAIL sens C8 78.2 (no result: SENP8 block-1, SENP7 inh, PPC-1+TRAIL kill, SENP6 inh)
CC(c1nc2ccccc2c(=O)[nH]1)N1CCCN(S(=O)(=O)c2ccc(F)cc2)CC1 (centres undefined)	none (no result: PPC-1+TRAIL kill)
Cc1ccccc1NC(=O)CSc1nnc(-c2ccco2)c(-c2ccco2)n1	SENP8 block-2 42
COc1ccc(C(=O)NCc2cn3cccc(C)c3n2)cc1OC	TRAIL sens C8 60
O=C(Nc1cc(Cl)ccc1Cl)c1noc2c1CCCC2	none
CCCCC(=O)Nc1ccc(C2C(=O)c3ccccc3C2=O)cc1	TRAIL sens C8 48.4 (no result: PPC-1+TRAIL kill)
Cc1ccc(NC(=O)c2ccc3nsnc3c2)c(C)c1	none (no result: PPC-1+TRAIL kill)
O=C(NC1CCCCCC1)C1CCC(=O)N(Cc2ccccc2F)C1 (centres undefined)	none (no result: PPC-1+TRAIL kill)
Cc1ccccc1CSCC(=O)N/N=C/c1cccs1	SENP8 block-2 43
C[C@]12CC[C@@H]3c4cc(O)c(O)cc4CC[C@H]3[C@@H]1CC[C@@H]2O	SENP8 block-2 40.8
CCC(C)c1ccc(O)c(NC(=S)NC(=O)c2cccs2)c1 (centres undefined)	TRAIL sens C8 58 (no result: SENP8 block-1, SENP7 inh, PPC-1+TRAIL kill, SENP6 inh)
Cc1cc(NC(=O)c2ccc(C(C)(C)C)cc2)no1	TRAIL sens C8 70 (no result: SENP8 block-1, SENP7 inh, PPC-1+TRAIL kill, SENP6 inh)
C=C(C)c1nc(Oc2ccccc2)nc(Oc2ccccc2)n1	TRAIL sens C8 54.8 (no result: SENP8 block-1, SENP7 inh, PPC-1+TRAIL kill, SENP6 inh)
Cc1cc(C)c2nc(C)cc(N/N=C/c3ccc(O)cc3)c2c1	TRAIL sens C8 81.4 (no result: PPC-1+TRAIL kill)
CCOc1cccc2sc(N(CCCN(C)C)C(=O)c3ccc(S(=O)(=O)N(C)Cc4ccccc4)cc3)nc12	TRAIL sens C8 51 (no result: PPC-1+TRAIL kill)
Cc1ccc(/C(N)=N/OC(=O)c2cc(-c3ccccc3)nc3ccccc23)cc1	TRAIL sens C8 81
Cc1cccnc1Sc1c([N+](=O)[O-])ncn1C	none
O=C(Nc1ncnc2c1C(c1ccccc1)c1c(ccc3ccccc13)O2)c1ccccc1 (centres undefined)	TRAIL sens C8 59 (no result: PPC-1+TRAIL kill)
COc1cc(OC)cc(C(=O)Nc2cccc(NC(C)=O)c2)c1	none
c1cc(-c2cc3cc(N4CCOCC4)ccc3o2)cs1	TRAIL sens C8 78.9 (no result: PPC-1+TRAIL kill)
CS(=O)(=O)Nc1cccc(NC(=O)C2Cc3c(-c4ccccc4)ccnc3O2)c1 (centres undefined)	TRAIL sens C8 57 (no result: SENP8 block-1, SENP7 inh, PPC-1+TRAIL kill, SENP6 inh)

Screening results from PubChem BioAssay.
